From PubChem BioAssay (Tox21) come the findings set out here.

SMILES strings stand for the structures. Records with an inconclusive call do not appear. Activity calls are given as the source filed them. The call rests on the fitted dose curve; in most records, active means well fitted cell-killing curve with a large enough effect in the repeat runs; inconclusive means weak or mixed curves, or effect the other way; inactive means flat fitted curve, though single readings scatter.
On the % scale 0 is the no-effect control and ±100 the full control effect.

The experiment can be described thus: qHTS assay to identify small molecule antagonists of the retinoid acid receptor (RAR) signaling pathway - cell viability counter screen (AID 1159551). Further: nearly all actives have a fitted effect of over 35% in size. The following applies: C3RL4 cells viability, ATP luminescence (CellTiter-Glo), 6 h; series mostly up to 92.4 µM; activity change, negative = cytotoxicity: at the top concentration. The text has this:
U.S. Tox21 Program National Center for Advancing Translational Sciences [NCATS] NIH Chemical Genomics Center [NCGC] U.S. Environmental Protection Agency [EPA] National Institutes of Environmental Health Sciences [NIEHS] National Toxicology Program [NTP] U.S. Food and Drug Administration [FDA] Tox21 Assay Overview: All-trans Retinoic acid (atRA) is the potent natural metabolite of retinol and plays an important role in normal embryonic development and maintenance of cellular phenotype in adult animals. atRA is the activating ligand for the retinoic acid receptors (RARs) which form heterodimers with retinoid X receptors (RXRs) on the retinoic acid response element (RARE). Through activation of the RAR/RXRs nuclear receptors, atRA regulates the transcription of a large number of protein-coding genes and regulatory RNAs. Intracellular levels of atRA are controlled by the retinol signaling pathway (RSP) that regulates the biosynthesis and catabolism of atRA to maintain physiological levels. Chemicals that interfere with the RSP can cause abnormal intracellular levels of atRA and therefore are potential developmental toxicants. To assess compounds for the potential adverse effect on embryonic development through interfering with retinol signaling, a cell-based RARE luciferase reporter gene assay was used. C3RL4 cell line (OARSA/CFSAN/FDA, Laurel, MD) was used to screen Tox21 10K compound library for identifying inhibitors of the RSP. Also cytotoxicity was assessed by determining the viability of cells based on the quantitation of ATP.
Tox21 Assay Protocol Summary: C3RL4 cells were seeded at 1,000/well in 4 uL of assay medium into white solid 1,536-well tissue culture plates (Greiner Bio-One North America Inc. Monroe, NC) using a Multidrop Combi (Thermo Scientific, Waltham, MA) dispenser. After incubation at 37 C and 5% CO2 for an overnight, 23 nL of compounds dissolved in DMSO, positive control or DMSO only were transferred by a Pintool station (Kalypsys, San Diego, CA). One ul of 1 uM (final concentration) of Retinol was added right after the compound addition by using a Flying Reagent Dispenser (FRD) (Aurora Discovery, San Diego, CA). After 6 hr incubation at 37 C and 5% CO2, 5 uL of CellTiter-Glo reagent (Promega Corporation, Madison, WI) was added to each assay plate using an FRD. Luminescence was quantified on a ViewLux plate reader (PerkinElmer, Waltham, MA) after 30 min incubation at room temperature.
In general terms: Quantitative high-throughput screening tests each substance at several concentrations.
With `O=Cc1ccc(Cl)c([N+](=O)[O-])c1`, the “activity change, negative = cytotoxicity” value is -9.24% (inactive). In the case of `Clc1cc(Cl)c2c(c1)N=C1CCCCCN1C2` it was -0.933% [at 42.5 µM] (inactive); in that of `Nc1ccc(C(=O)Oc2ccccc2)c(O)c1`, -1.79% [at 42.5 µM] (inactive). Next, `CC(C(=O)O)c1ccc2c(c1)Cc1cccnc1O2` (stereo not given): 4.84% [at 42.5 µM] (inactive). In the case of `S=c1[nH][nH]c(=S)s1` it was -0.144% (inactive); in that of `CCC(C)C1N=C(C)C(C)S1` (stereo not given), 1.99% (inactive). For `CC1=C(C)C(=O)C(C(CCCCCC(=O)O)c2ccccc2)=C(C)C1=O` (stereo not given), the “activity change, negative = cytotoxicity” value was 5.37% [at 42.5 µM] (inactive).

Turning to `CC(C)(C)N`, the “activity change, negative = cytotoxicity” value was 2% (inactive). Next, `CCCCCCCCCCCCN1CCOCC1`: 1.51% (inactive); `C[C@H](CN1CCCC1)C(=O)c1ccc(C(F)(F)F)cc1`: -0.251% [at 42.5 µM] (inactive).

Regarding `Nc1nc(Cl)nc2c1ncn2[C@H]1C[C@H](O)[C@@H](CO)O1`, the “activity change, negative = cytotoxicity” value was 6.23% (inactive). For the compound `CCCC1CCCC(=O)O1` (stereo not given), the “activity change, negative = cytotoxicity” value was 0.474% (inactive).

Take `O=C1c2ccccc2C(=O)C1c1ccc2ccccc2n1`: the “activity change, negative = cytotoxicity” value is -0.0969% [at 42.5 µM] (inactive). In the case of `Cc1ccc(Cl)c(OCC(O)CNC(C)(C)C)c1` (stereo not given) it was -0.903% [at 42.5 µM] (inactive).

Consider `CNc1ccccc1`, for which the “activity change, negative = cytotoxicity” value is 1.62% (inactive). In the case of `CCCCCCCCCCCCCCCCCCCl` it was -1.45% [at 8.39 µM] (inactive). In the case of `CC(C)NC(=O)c1ccccc1N` it was 4.28% (inactive).

On to `C1=COCCC1`, for which the “activity change, negative = cytotoxicity” value was -4.26% (inactive). Consider `COc1ccc(CN(CCN(C)C)c2ncccn2)cc1`, for which the “activity change, negative = cytotoxicity” value is -0.53% [at 42.5 µM] (inactive). In the case of `CCN(CC)CC(=O)OCC(=O)[C@@]1(O)CC[C@H]2[C@@H]3CCC4=CC(=O)CC[C@]4(C)[C@H]3[C@@H](O)C[C@@]21C` it was 3.82% [at 42.5 µM] (inactive).

Turning to `CC(COc1ccccc1)NC(C)C(O)c1ccc(O)cc1` (stereo not given), the “activity change, negative = cytotoxicity” value is 2.95% [at 42.5 µM] (inactive).

With `FC(F)(Cl)C(F)(Cl)Cl`, the “activity change, negative = cytotoxicity” value is 4.7% (inactive). In the case of `CCOc1ccc(NC(C)=O)cc1N` it was 3.5% (inactive); in that of `Cc1c(Cl)cccc1Nc1ccccc1C(=O)O`, 0.221% [at 42.5 µM] (inactive); in that of `CC1(COc2ccc(CC3SC(=O)NC3=O)cc2)CCCCC1` (stereo not given), 2.11% [at 42.5 µM] (inactive). In the case of `CC(CN=Cc1ccccc1O)N=Cc1ccccc1O` (stereo not given) it was -0.126% (inactive); in that of `NC(=O)c1ccccc1`, 0.302% (inactive). In the case of `CCC1=C(C)CN(C(=O)NCCc2ccc(S(=O)(=O)NC(=O)NC3CCC(C)CC3)cc2)C1=O` (stereo not given) it was 2.72% [at 42.5 µM] (inactive). Take `O=S(=O)(O)c1cc(Cl)c(Cl)cc1Cl`: the “activity change, negative = cytotoxicity” value is 1.3% (inactive). Next, `CCCCCCCCCCCCSCCOCCO`: -3.13% [at 42.5 µM] (inactive).

For `CC(C)CC(C)(C)C`, the “activity change, negative = cytotoxicity” value was -4.35% (inactive).

As to `CC1(C)[C@@H]2CC[C@]3(C2)[C@@H]1C(=O)CCC3(C)C`, the “activity change, negative = cytotoxicity” value is -0.547% (inactive). In the case of `O=[N+]([O-])c1cccc(I)c1` it was 4.41% (inactive); in that of `CC(C)=CCCC(C)C=O` (stereo not given), -0.33% (inactive); in that of `COC=O`, 0.256% [at 8.39 µM] (inactive). `O=C(OC1C[C@H]2CC[C@@H](C1)[N+]21CCCC1)C(O)(c1ccccc1)c1ccccc1` (stereo not given in full): the “activity change, negative = cytotoxicity” value is -0.0811% [at 42.5 µM] (inactive). In the case of `CCOC(C)OCC` it was -0.453% (inactive). Next, `COc1cc(CNC(=O)CCCC/C=C/C(C)C)ccc1O`: 1.51% (inactive); `C=C[Si](OCC)(OCC)OCC`: 1.4% (inactive); `Cc1cc(C)n(CO)n1`: -0.442% (inactive).
